Legend:
Assay in all cases: thermal shift delta Tm vs DMSO control; higher = stronger stabilization (binding)
Conditions in all cases: 12.5 µM; protein concentration 2 µM
[1] = test system: LOC_OS01G57100-cb003
Summary of the method: (§1)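 Compounds dissolved in DMSO were added to purified rice kinase domain constructs, which had been expressed in E. coli, for differential scanning fluorimetry. Each well held 19.5 μl of 2 μM kinase in 100 mM potassium phosphate pH 7.5, 150 mM NaCl, 10% glycerol and 5 × SYPRO Orange. Fluorescence was followed from 25°C to 95°C at a rate of 0.05°C/s. Shifts in Boltzmann-fitted melting temperature are triplicate means relative to DMSO-only protein.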

[2] = test system: LOC_OS01G60330-cb001
Summary of the method: as §1

[3] = test system: LOC_OS01G60700-cb002
Summary of the method: as §1

[4] = test system: LOC_OS01G63280-cb003
Summary of the method: as §1

[5] = test system: LOC_OS01G67340-cb003
Summary of the method: as §1

[6] = test system: LOC_OS01G70970-cb002
Summary of the method: as §1

[7] = test system: LOC_OS02G07810-cb001
Summary of the method: as §1

[8] = test system: LOC_OS02G08530-cb003
Summary of the method: as §1

[9] = test system: LOC_OS02G14120-cb001
Summary of the method: as §1

[10] = test system: LOC_OS02G17970-cb001
Summary of the method: as §1

| SMILES | thermal shift delta Tm [1] [°C] | thermal shift delta Tm [2] [°C] | thermal shift delta Tm [3] [°C] | thermal shift delta Tm [4] [°C] | thermal shift delta Tm [5] [°C] | thermal shift delta Tm [6] [°C] | thermal shift delta Tm [7] [°C] | thermal shift delta Tm [8] [°C] | thermal shift delta Tm [9] [°C] | thermal shift delta Tm [10] [°C] |
| --- | --- | --- | --- | --- | --- | --- | --- | --- | --- | --- |
| CN1CC[C@H](c2c(O)cc(O)c3c(=O)cc(-c4ccccc4Cl)oc23)[C@H](O)C1 [Flavopiridol (Alvocidib)] | 0.96 | 0.94 | 0.39 | 0.37 | -0.01 | 1.4 | 0.63 | 1.53 | 1.28 | -0.3 |
| Cc1c(Cn2c(C)nc3c(C(=O)O)cc(N4CCOCC4)cc32)cccc1C(F)(F)F | 1.01 | 0.83 | 0.4 | -0.3 | 0.23 | 0.27 | 0.73 | 0.55 | -0.38 | 0.26 |
| O=C(NCCCNc1nc(Nc2cccc(NC(=O)N3CCCC3)c2)ncc1I)c1cccs1 | 1.91 | 11.8 | 0.35 | 0.47 | 2.07 | 8.4 | 1.11 | 2.77 | 9.13 | 0.49 |
| COc1cc(OC)cc(N(CCNC(C)C)c2ccc3ncc(-c4cnn(C)c4)nc3c2)c1 | 1.85 | 0.09 | 0.12 | 0.43 | 0.07 | 0.6 | -0.54 | 0.61 | 2.34 | -0.45 |
| COC(=O)c1ccc2c(c1)NC(=O)/C2=C(\Nc1ccc(N(C)C(=O)CN2CCN(C)CC2)cc1)c1ccccc1 [Nintedanib (BIBF 1120)] | 0.08 | 1.75 | 0.96 | -0.1 | 0.48 | 2.57 | 0.27 | 3.05 | 0.3 | -0.36 |
| Cc1cc(Nc2cc(N3CCN(C)CC3)nc(Sc3ccc(NC(=O)C4CC4)cc3)n2)n[nH]1 [Tozasertib (VX-680, MK-0457)] | 1.29 | 3.67 | 1.21 | 0.58 | 1.87 | 2.62 | 0.91 | 2.4 | 7.67 | 0.93 |
| COc1cc2c(Oc3ccc(NC(=O)C4(C(=O)Nc5ccc(F)cc5)CC4)cc3F)ccnc2cc1OCCCN1CCOCC1 | 0.61 | 1.45 | 0.58 | 0.93 | 3.45 | 2.5 | 1.74 | 1.31 | 7.45 | 0.62 |
| O=C(c1cccc(Cl)c1F)N1CCN(Cc2cccc(Nc3nccs3)n2)CC1 | 1.37 | 0.61 | 1.32 | 0.37 | 0.2 | 0.46 | 1.01 | 2.51 | 9.07 | -0.27 |
| Oc1c(F)cc(-c2cnccc2-c2ccc(N3CCOCC3)cc2)cc1F | 1.14 | 1.01 | 0.34 | 0.58 | 0.1 | 0.21 | 0.35 | 0.7 | 0.35 | 0.29 |
| CCCNC(=O)c1cn2ncnc(Nc3cc(C(=O)NC4CC4)ccc3C)c2c1C | 0.66 | 0.41 | 0.99 | 0.33 | 0.18 | 0.12 | 0.08 | 0.8 | 0.54 | -0.21 |
| Cc1nc(Nc2ncc(C(=O)Nc3c(C)cccc3Cl)s2)cc(N2CCN(CCO)CC2)n1 [Dasatinib] | 0.7 | 0.68 | 1.43 | 0.25 | 0.73 | 0.48 | 0.58 | 0.93 | 4.94 | 0 |
| COc1ccc2c(Oc3ccc(NC(=O)c4c(C)n(CC(C)(C)O)n(-c5ccccc5)c4=O)nc3)ccnc2c1 | 1.79 | 0.76 | 0.86 | 1.14 | 0.79 | 0.65 | 1.3 | 0.98 | 5.4 | 0.76 |
| CCOc1cn(-c2ccc(F)cc2C)nc1C(=O)Nc1ccc(Oc2ccnc3cc(OC)c(OC)cc23)c(F)c1 | 0.32 | 1.07 | 0.34 | 0.6 | 0.43 | 0.98 | 0.56 | 1.15 | 2.96 | 0.55 |
| CCCS(=O)(=O)Nc1ccc(F)c(C(=O)c2c[nH]c3ncc(Cl)cc23)c1F | 0.54 | 2.26 | 1.16 | 5.8 | -0.05 | 2.74 | 1.49 | 0.84 | 1.51 | 0.28 |
| CC(C)Nc1cc(-c2c[nH]c(C(=O)N[C@H](CO)c3cccc(Cl)c3)c2)c(Cl)cn1 | 2.03 | 1.73 | 1.28 | 0.91 | 1.23 | 0.59 | 1.19 | 1.18 | 1.13 | 1.49 |
| Cc1c(NC(=O)OC[C@@H]2COCCN2)cn2ncnc(Nc3ccc4c(cnn4Cc4cccc(F)c4)c3)c12 | 0.24 | 1.47 | 1.55 | 0.59 | -0.1 | 0.39 | 0.88 | 0.86 | 0.51 | 0.42 |
| COc1ccc2c(c1)[C@]1(C[C@H]1c1ccc3c(/C=C/c4ccc(CN5C[C@@H](C)O[C@@H](C)C5)cc4)n[nH]c3c1)C(=O)N2 | 2.82 | -0.26 | 0.64 | 1.2 | 2.12 | 2.01 | -0.49 | 1.45 | 7.54 | 0.31 |
| C[C@H]1CNC(=O)c2cnn3ccc(nc23)N[C@H](C)c2cc(F)ccc2O1 | 0.38 | -0.02 | -0.09 | 2 | 1.17 | 0.74 | -0.67 | 2.82 | 10.7 | -0.27 |
| CC(C)c1ccc2oc3nc(N)c(C(=O)O)cc3c(=O)c2c1 [Amlexanox] | 1.39 | 3.07 | 0.37 | 0.05 | 0.99 | 4.3 | 0.24 | 1.49 | 0.32 | -0.09 |
| COc1cc(CCc2cc(NC(=O)c3ccc(N4CC(C)NC(C)C4)cc3)n[nH]2)cc(OC)c1 (stereo not given) | 0.84 | 0.69 | 0.93 | 0.35 | 0.25 | 0.66 | 0.89 | 1.49 | 2.12 | -0.05 |

From the supplement of paper PMC9694430
